Unmarked numbers belong to inactive results. The source made the active and inactive calls.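 The calls were made as follows, unless noted: active = inhibition above 50%; inactive = the rest.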
Assay: antimalarial activity against Dd2 strain (AID 2302;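 active = growth inhibition above 50% at the single 2 µM test dose, taken to imply half-maximal potency below 2 µM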;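 also: 0% = DMSO untreated growth and 100% = chloroquine plus artemisinin killed control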)
Settings: P. falciparum Dd2 in RBCs, LDH growth readout, 72 h; at 2 µM; hits give high values

SMILES	growth inhibition
COc1cccc(C(=O)[C@H]2C[C@@H]2CN(C)CCC(O)c2ccc(Cl)c(Cl)c2)c1 (stereo not given in full)	95% (active)
Cc1ccc(Cn2ncc(N3CCC(N)CC3)c(Cl)c2=O)cc1NC(=O)Nc1ccc(-c2ccccc2)cc1	25%
CN(C)Cc1ccc(O)c(-c2ccc(C(C)(C)C)cc2)n1	25%
COc1cc2nc(NCCCN3CCCCC3)nc(NCc3ccccc3)c2cc1OC	3%
CC(C)CCN1CCC(Oc2ccc(NC(=O)c3cccs3)cc2Cl)CC1	96% (active)
N#Cc1ccc(N[C@@H](CC2CCCCC2)C(=O)N[C@@H]2CCCc3ccccc32)c2ccccc12	99% (active)
Cc1ccc(NC(=O)c2ccc3ncccc3c2)cc1OC1CCN(Cc2ccc(F)cc2)CC1	22%
CCOc1ccc(-c2nc(NC(=O)COc3ccc(OC)cc3)sc2C)cc1	87% (active)
O=C(Nc1ccc2c(c1)CCC2)c1ccc(CN2CCCN(Cc3cccc(O)c3)CC2)cc1	46%
CN1CCN(c2ccnc3cc4c(cc23)N(C(=O)Nc2ccc(-c3ccncc3)c3ccccc23)CC4)CC1	97% (active)
Clc1ccc(OCCC2CCN(CCCCCCN3CCCCC3)CC2)cc1Cl	36%
Cc1cc(N2CCCC2=O)ccc1-c1ccc(C(=O)N2CCC(Oc3cccc(Cl)c3)CC2)cc1	98% (active)
c1ccc(CCNCc2ccc(-c3cccc(CNc4ccc5ncccc5c4)c3)cc2)cc1	17%
CC(C)(C)OC(=O)N1CCN(c2ccccc2NC(=O)c2cccc(C(F)(F)F)c2Oc2ccc(F)cc2)CC1	9%
N#CCCN1CCN(Cc2ccc(-c3ccc(-c4nc5ccc(F)cc5[nH]4)s3)cc2)CC1	38%
CCOC(=O)NC1=NC(C)(C)N(OCCCOc2cc(Cl)c(Cl)cc2Cl)C(N)=N1	94% (active)
Cc1ccc(-n2c(=O)c3cccnc3n2CC(=O)Nc2cccc(C)c2C)cc1	20%
COc1cccc(NC(=O)Cn2c(C)c(C#N)c3ccccc32)c1	100% (active)
CN(C)CC(O)C(O)(c1ccccc1)c1ccc(F)cc1 (stereo not given)	10%
Cc1[nH]c(C)c(Cc2ccc(Oc3ccc(OC(F)(F)F)cc3)cc2)c(=O)c1Br	87% (active)

SMILES	growth inhibition
C=CCC(C)n1ncc2c3c(N)nc(N)nc3ccc21 (stereo not given)	95% (active)
CC(C)N1CCN(c2ccc(OCCCCN3CCN(c4cccc(Cl)c4Cl)CC3)c(C(F)(F)F)c2)CC1	28%
FC(F)(F)c1ccc2nc(-c3cccc(-c4cccc(CNCCc5ccncc5)c4)c3)[nH]c2c1	97% (active)
O=C(C=Cc1ccccc1)Nc1ccc(C#CC=Cc2ccc(NC(=O)C=Cc3ccccc3)cc2)cc1	3%
CC1CN(Cc2ccccc2)CCN1c1ccc(NC(=O)c2cccs2)cc1 (stereo not given)	96% (active)
CC1(C)N=C(N)N=C(N)C1c1ccc(Cl)c(Cl)c1 (stereo not given)	0%
CN1CCC(NCc2ccc(-c3ccc(S(=O)(=O)NCc4ccccc4)cc3)cc2)CC1	51% (active)
CC(C)CCN1CCC(Oc2cccc(NC(=O)c3ccc(C(F)(F)F)cc3)c2)CC1	6%
Cc1cccc2[nH]c(-c3ccc(-c4cccc(NC(=O)Cc5cnc[nH]5)c4)cc3)nc12	21%
O=C(Nc1ccccc1N1CCOCC1)c1ncoc1-c1ccccc1C(F)(F)F	60% (active)
COc1cccc(C2(c3cccc(OC)c3)N=C(N)N(CCCc3ccccc3)C2=O)c1	93% (active)
Cc1cccc2[nH]c(-c3ccc(-c4ccc(CN5CCN(CC6CCCN(C)C6)CC5)cc4)cc3)nc12 (stereo not given)	99% (active)
O=S(=O)(Nc1ccc(CCN2CCC(N3CCCCC3)CC2)cc1)c1ccc2ccccc2c1	80% (active)
CCCc1ccc(S(=O)(=O)NC2CCN(C(=O)Nc3ccc(I)cc3)CC2)cc1	-8%
CNC(=O)c1cnc(Nc2ccc(N3CCN(C)CC3)c(C)c2)nc1NC	38%
C[C@H]1CN(Cc2cccc(-c3cc(CNC(=O)c4cccc(CC5CCN(C)CC5)c4)ccc3F)c2)CCN1C	99% (active)
C=CCn1c(=N)c(C(=O)NC2CCCCC2)cc2c(=O)n3cccc(C)c3nc21	58% (active)
O=C(/C=C/c1ccc(Cl)c(Cl)c1)N1CCC(CCN2CCc3[nH]c4ccccc4c3C2)CC1	-1%
CCC(C)OC(=O)C1=C(C)NC2=C(C(=O)CC(c3ccc(OC)c(OC)c3)C2)C1c1ccc(O)cc1 (stereo not given)	97% (active)
CCc1ccc(N2C(=O)C3C(Cc4ccc(OC(C)(C)C)cc4)NC4(C(=O)N(Cc5ccccc5)c5ccc(F)cc54)C3C2=O)cc1 (stereo not given)	49%

Assay: HepG2 cytotoxicity, primary screen, cytotoxicity control for P. falciparum antimalarial project, cell-based, ATP luminescence (AID 2303);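 also: 0% = DMSO wells and 100% = digitonin-killed cells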
Settings: HepG2 viability, 24-48 h, at 10 µM, hits give high values

SMILES	inhibition
COc1cccc(C(=O)[C@H]2C[C@@H]2CN(C)CCC(O)c2ccc(Cl)c(Cl)c2)c1 (stereo not given in full)	17%
Cc1ccc(Cn2ncc(N3CCC(N)CC3)c(Cl)c2=O)cc1NC(=O)Nc1ccc(-c2ccccc2)cc1	29%
CN(C)Cc1ccc(O)c(-c2ccc(C(C)(C)C)cc2)n1	-1%
COc1cc2nc(NCCCN3CCCCC3)nc(NCc3ccccc3)c2cc1OC	12%
CC(C)CCN1CCC(Oc2ccc(NC(=O)c3cccs3)cc2Cl)CC1	31%
N#Cc1ccc(N[C@@H](CC2CCCCC2)C(=O)N[C@@H]2CCCc3ccccc32)c2ccccc12	12%
Cc1ccc(NC(=O)c2ccc3ncccc3c2)cc1OC1CCN(Cc2ccc(F)cc2)CC1	6%
CCOc1ccc(-c2nc(NC(=O)COc3ccc(OC)cc3)sc2C)cc1	0%
O=C(Nc1ccc2c(c1)CCC2)c1ccc(CN2CCCN(Cc3cccc(O)c3)CC2)cc1	45%
CN1CCN(c2ccnc3cc4c(cc23)N(C(=O)Nc2ccc(-c3ccncc3)c3ccccc23)CC4)CC1	10%
Clc1ccc(OCCC2CCN(CCCCCCN3CCCCC3)CC2)cc1Cl	86% (active)
Cc1cc(N2CCCC2=O)ccc1-c1ccc(C(=O)N2CCC(Oc3cccc(Cl)c3)CC2)cc1	34%
c1ccc(CCNCc2ccc(-c3cccc(CNc4ccc5ncccc5c4)c3)cc2)cc1	30%
CC(C)(C)OC(=O)N1CCN(c2ccccc2NC(=O)c2cccc(C(F)(F)F)c2Oc2ccc(F)cc2)CC1	3%
N#CCCN1CCN(Cc2ccc(-c3ccc(-c4nc5ccc(F)cc5[nH]4)s3)cc2)CC1	58% (active)
CCOC(=O)NC1=NC(C)(C)N(OCCCOc2cc(Cl)c(Cl)cc2Cl)C(N)=N1	63% (active)
Cc1ccc(-n2c(=O)c3cccnc3n2CC(=O)Nc2cccc(C)c2C)cc1	9%
COc1cccc(NC(=O)Cn2c(C)c(C#N)c3ccccc32)c1	16%
CN(C)CC(O)C(O)(c1ccccc1)c1ccc(F)cc1 (stereo not given)	-10%
Cc1[nH]c(C)c(Cc2ccc(Oc3ccc(OC(F)(F)F)cc3)cc2)c(=O)c1Br	29%

SMILES	inhibition
C=CCC(C)n1ncc2c3c(N)nc(N)nc3ccc21 (stereo not given)	66% (active)
CC(C)N1CCN(c2ccc(OCCCCN3CCN(c4cccc(Cl)c4Cl)CC3)c(C(F)(F)F)c2)CC1	64% (active)
FC(F)(F)c1ccc2nc(-c3cccc(-c4cccc(CNCCc5ccncc5)c4)c3)[nH]c2c1	31%
O=C(C=Cc1ccccc1)Nc1ccc(C#CC=Cc2ccc(NC(=O)C=Cc3ccccc3)cc2)cc1	26%
CC1CN(Cc2ccccc2)CCN1c1ccc(NC(=O)c2cccs2)cc1 (stereo not given)	0%
CC1(C)N=C(N)N=C(N)C1c1ccc(Cl)c(Cl)c1 (stereo not given)	47%
CN1CCC(NCc2ccc(-c3ccc(S(=O)(=O)NCc4ccccc4)cc3)cc2)CC1	40%
CC(C)CCN1CCC(Oc2cccc(NC(=O)c3ccc(C(F)(F)F)cc3)c2)CC1	39%
Cc1cccc2[nH]c(-c3ccc(-c4cccc(NC(=O)Cc5cnc[nH]5)c4)cc3)nc12	13%
O=C(Nc1ccccc1N1CCOCC1)c1ncoc1-c1ccccc1C(F)(F)F	-2%
COc1cccc(C2(c3cccc(OC)c3)N=C(N)N(CCCc3ccccc3)C2=O)c1	3%
Cc1cccc2[nH]c(-c3ccc(-c4ccc(CN5CCN(CC6CCCN(C)C6)CC5)cc4)cc3)nc12 (stereo not given)	91% (active)
O=S(=O)(Nc1ccc(CCN2CCC(N3CCCCC3)CC2)cc1)c1ccc2ccccc2c1	44%
CCCc1ccc(S(=O)(=O)NC2CCN(C(=O)Nc3ccc(I)cc3)CC2)cc1	8%
CNC(=O)c1cnc(Nc2ccc(N3CCN(C)CC3)c(C)c2)nc1NC	19%
C[C@H]1CN(Cc2cccc(-c3cc(CNC(=O)c4cccc(CC5CCN(C)CC5)c4)ccc3F)c2)CCN1C	42%
C=CCn1c(=N)c(C(=O)NC2CCCCC2)cc2c(=O)n3cccc(C)c3nc21	0%
O=C(/C=C/c1ccc(Cl)c(Cl)c1)N1CCC(CCN2CCc3[nH]c4ccccc4c3C2)CC1	22%
CCC(C)OC(=O)C1=C(C)NC2=C(C(=O)CC(c3ccc(OC)c(OC)c3)C2)C1c1ccc(O)cc1 (stereo not given)	3%
CCc1ccc(N2C(=O)C3C(Cc4ccc(OC(C)(C)C)cc4)NC4(C(=O)N(Cc5ccccc5)c5ccc(F)cc54)C3C2=O)cc1 (stereo not given)	9%

From PubChem BioAssay
